# PubChem BioAssay (NCATS)
# Records with an inconclusive call do not appear. Values without a mark were called inactive. Active and inactive are the calls of the source. The call rests on the fitted dose curve; in most records, active means well fitted curve in the direction sought with a large enough effect; inconclusive means small, poorly fitted or top-dose-only effect, or another doubt; inactive means no such curve, though single readings can be large; an effect the other way counts as inactive or inconclusive.
# Molecular target: Phospholipid hydroperoxide glutathione peroxidase GPX4 (Homo sapiens) (UniProt P36969)
# Sequence (P36969 whole entry, looked up): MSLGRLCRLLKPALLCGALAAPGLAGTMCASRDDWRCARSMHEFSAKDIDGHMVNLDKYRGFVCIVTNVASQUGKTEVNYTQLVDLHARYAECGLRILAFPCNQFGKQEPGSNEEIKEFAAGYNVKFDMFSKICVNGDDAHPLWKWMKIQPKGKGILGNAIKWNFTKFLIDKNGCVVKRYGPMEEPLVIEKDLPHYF
# Test: Primary qHTS Assay for Inhibitors of Recombinant Selenoprotein Glutathione Peroxidase 4 (GPX4) (AID 1845192); further: nearly all actives have a fitted effect of over 65% in size; on activity change, negative = inhibition: on the % scale 0 is the no-effect control and ±100 the full control effect
# Settings: recombinant GPX4, GR-coupled NADPH fluorescence, 15 min; series mostly up to 50 µM; activity change, negative = inhibition: at the top concentration
# In short: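 NADPH consumption, followed by fluorescence at 340/450 nm between 0 and 15 min, reports GPX4 activity via coupled glutathione reductase (100 nM). Enzyme 200 nM was pre-exposed to compound 30 min; 0.5 mM cumene hydroperoxide and 1 mM GSH served as substrates.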
# Potency means the concentration at half of the fitted maximal effect.
SMILES,Potency,"activity change, negative = inhibition",outcome
Nc1ccn([C@@H]2O[C@H](CO)[C@@H](O)[C@H]2O)c(=O)n1,inactive,–,–
CN(C)N=Nc1nc[nH]c1C(N)=O,–,-3.97%,–
CCCCCCCCCCCCCCCC(=O)O[C@H]1[C@@H](O)[C@@H](O)[C@@H]([C@H](NC(=O)[C@@H]2C[C@@H](CCC)CN2C)[C@H](C)Cl)O[C@@H]1SC,–,-15%,–
O=C(Nc1cccc(Cl)c1)Nc1ncc(CCNc2ncnc3ccsc23)s1,–,-25%,–
CCCCOCCOc1nc(-c2ccc(C(=O)O)c(F)c2)sc1C,–,3.64%,–
NCC1CCC(C(=O)O)CC1 (stereo not drawn),inactive,–,–
CCC[C@H](N[C@@H](C)C(=O)N1[C@@H]2CCCC[C@H]2C[C@H]1C(=O)O)C(=O)OCC,–,-0.857%,–
CCCCC[C@H](O)C=C[C@H]1[C@H](O)CC(=O)[C@H]1CC=CCCCC(=O)O,–,–,inactive
CC[C@H](C)C(=O)O[C@H]1C[C@H](O)C=C2C=C[C@H](C)[C@H](CC[C@@H](O)C[C@@H](O)CC(=O)O)[C@H]21,–,–,inactive
CN1CCN(c2ncc(-c3cc(Cl)cc(Cl)c3Cl)c(N)n2)CC1,–,1.21%,–
O=C1CCCC(=O)C1C(=O)c1ccc(C(F)(F)F)cc1[N+](=O)[O-],–,-22.7%,–
O=C(NCCCCN1CCOCC1)c1cc2ccccc2o1,–,-10.8%,–
C[C@@H](O)[C@H]1C(=O)N2C(C(=O)OCOC(=O)C(C)(C)C)=C(SC3CN(C4=NCCS4)C3)[C@H](C)[C@H]12,–,–,inactive
N#Cc1c(N(CC(=O)O)CC(=O)O)sc(C(=O)O)c1CC(=O)O,–,4.92% [at 0.409 µM],–
COC1CCC(C(=O)c2ccc3nc4c(cc3c2)CCCO4)CC1 (stereo not drawn),–,-4.28%,–
COc1ccnc(CS(=O)c2nc3ccc(OC(F)F)cc3[nH]2)c1OC (stereo not drawn),16.1 µM (active),–,–
CN(C)c1ccccc1CN1CCCN(Cc2ccccc2N(C)C)C1c1ccncc1,–,–,inactive
CNC(=O)c1cc(COc2nnc(Nc3ccc(Cl)cc3)c3ccoc23)ccn1,–,–,inactive
COc1cc2ncn(-c3cc(OCc4ccccc4S(C)(=O)=O)c(C#N)s3)c2cc1OC,–,4.62%,–
CCOC(=O)[C@@H](N)CCC(=O)N[C@@H](CSCc1ccccc1)C(=O)N[C@@H](C(=O)OCC)c1ccccc1,–,-12%,–

SMILES,Potency,"activity change, negative = inhibition",outcome
O=C1CN2Cc3c(ccc(Cl)c3Cl)N=C2N1,–,-11.9%,–
COC(=O)[C@H](c1ccccc1Cl)N1CCc2sccc2C1,–,-3.38%,–
Cc1ccc(S(=O)(=O)Nc2nc3ccccc3nc2Nc2ccc3nsnc3c2)cc1,–,-3.79% [at 27.8 µM],–
COc1cc(F)c(C(C)C)cc1-c1ccc(C(F)(F)F)cc1CN1C(=O)O[C@H](c2cc(C(F)(F)F)cc(C(F)(F)F)c2)[C@@H]1C,–,-1.63%,–
CN1CC(=O)NC1=NC(=O)Nc1cccc(Cl)c1,–,-1.12%,–
Cn1cc(-c2ccc3nnc(Sc4ccc5ncccc5c4)n3n2)cn1,–,-16.4%,–
NC[C@H]1O[C@H](O[C@@H]2[C@@H](O)[C@@H](O[C@H]3O[C@H](CO)[C@@H](O)[C@H](N)[C@@H]3O)[C@H](N)C[C@@H]2N)[C@H](O)[C@@H](O)[C@H]1O,–,-1.97%,–
N#CC(c1ccnc(NCCc2cccnc2)n1)c1nc2ccccc2s1 (stereo not drawn),–,-27.3%,–
COc1cc2c(cc1OC)CC(=O)N(CCCN(C)C[C@H]1Cc3cc(OC)c(OC)cc31)CC2,inactive,–,–
C[C@@H]1C[C@H]2[C@@H]3CCC4=CC(=O)C=C[C@]4(C)[C@@]3(F)[C@@H](O)C[C@]2(C)[C@@]1(O)C(=O)CO,inactive,–,–
O=C(O)c1ccc(O)c2ncc(N3CCOCC3)cc12,–,-2.76%,–
COc1cccc(OC)c1-c1cc(C(=O)NC2(C(=O)O)C3CC4CC(C3)CC2C4)nn1-c1ccnc2cc(Cl)ccc12 (stereo not drawn),–,-15.4%,–
CC(C)C[C@@H](N)[C@H](O)C(=O)N[C@H](C(=O)N[C@H](C(=O)N[C@@H](CC(=O)O)C(=O)O)C(C)C)C(C)C,–,–,inactive
C[C@]12CC[C@@H]3c4ccc(O)cc4CC[C@H]3[C@H]1[C@@H](O)[C@@H](O)[C@H]2O,–,–,inactive
COC(=O)Nc1ccc(-c2nc(N3CCOCC3)c3cnn(C4CCN(C(=O)OC)CC4)c3n2)cc1,–,3.41%,–
CC[C@]1(O)C[C@H]2CN(CCC3=c4ccccc4=N[C]3[C@@](C(=O)OC)(c3cc4c(cc3OC)N(C)[C@H]3[C@@](O)(C(N)=O)[C@H](O)[C@]5(CC)C=CCN6CC[C@]43[C@@H]65)C2)C1,–,-10.5%,–
CCC(c1ccc(O)cc1)C(CC)c1ccc(O)cc1 (stereo not drawn),–,-16.1%,–
Cc1ccc(NC(=O)c2ccc(CN3CCN(C)CC3)cc2)cc1Nc1nc(-c2cccnc2)cs1,–,-4.94%,–
CCCC1OC2C[C@@H]3[C@H]4CCC5=CC(=O)C=C[C@]5(C)[C@H]4C(O)C[C@]3(C)[C@]2(C(=O)CO)O1 (stereo partly drawn),–,2.33%,–

# Test system: not listed separately
# Test: Quantitative High-Throughput drug screen in 47 multiple myeloma cell lines against the NCATS MIPE library collection: FR4_PLB cell viability assay (AID 1918924; further: nearly all actives have a fitted effect of over 35% in size;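 on viability (% of DMSO control): 100% = DMSO-treated cells and 0% = wells with media only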)
# Settings: FR4_PLB myeloma cells viability, CellTiter-Glo ATP, 48 h; series mostly up to 45.8 µM; viability (% of DMSO control): at the top concentration
# In short: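 Primary qHTS used for cherry-picking: cells at 500/well, library compounds for 48 h (37C, 5% CO2), luminescent ATP assay.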
SMILES,viability (% of DMSO control) [%],Potency
Nc1ccn([C@@H]2O[C@H](CO)[C@@H](O)[C@H]2O)c(=O)n1,149,–
CN(C)N=Nc1nc[nH]c1C(N)=O,139,–
CCCCCCCCCCCCCCCC(=O)O[C@H]1[C@@H](O)[C@@H](O)[C@@H]([C@H](NC(=O)[C@@H]2C[C@@H](CCC)CN2C)[C@H](C)Cl)O[C@@H]1SC,98.8,–
O=C(Nc1cccc(Cl)c1)Nc1ncc(CCNc2ncnc3ccsc23)s1,–,6.62 µM (active)
CCCCOCCOc1nc(-c2ccc(C(=O)O)c(F)c2)sc1C,105,–
NCC1CCC(C(=O)O)CC1 (stereo not drawn),109,–
CCC[C@H](N[C@@H](C)C(=O)N1[C@@H]2CCCC[C@H]2C[C@H]1C(=O)O)C(=O)OCC,114,–
CCCCC[C@H](O)C=C[C@H]1[C@H](O)CC(=O)[C@H]1CC=CCCCC(=O)O,119,–
CC[C@H](C)C(=O)O[C@H]1C[C@H](O)C=C2C=C[C@H](C)[C@H](CC[C@@H](O)C[C@@H](O)CC(=O)O)[C@H]21,108,–
CN1CCN(c2ncc(-c3cc(Cl)cc(Cl)c3Cl)c(N)n2)CC1,123,–
O=C1CCCC(=O)C1C(=O)c1ccc(C(F)(F)F)cc1[N+](=O)[O-],108,–
O=C(NCCCCN1CCOCC1)c1cc2ccccc2o1,116,–
C[C@@H](O)[C@H]1C(=O)N2C(C(=O)OCOC(=O)C(C)(C)C)=C(SC3CN(C4=NCCS4)C3)[C@H](C)[C@H]12,94.1,–
N#Cc1c(N(CC(=O)O)CC(=O)O)sc(C(=O)O)c1CC(=O)O,94,–
COC1CCC(C(=O)c2ccc3nc4c(cc3c2)CCCO4)CC1 (stereo not drawn),–,26.4 µM (active)
COc1ccnc(CS(=O)c2nc3ccc(OC(F)F)cc3[nH]2)c1OC (stereo not drawn),129,–
CN(C)c1ccccc1CN1CCCN(Cc2ccccc2N(C)C)C1c1ccncc1,–,18.7 µM (active)
CNC(=O)c1cc(COc2nnc(Nc3ccc(Cl)cc3)c3ccoc23)ccn1,–,26.4 µM (active)
COc1cc2ncn(-c3cc(OCc4ccccc4S(C)(=O)=O)c(C#N)s3)c2cc1OC,121,–
CCOC(=O)[C@@H](N)CCC(=O)N[C@@H](CSCc1ccccc1)C(=O)N[C@@H](C(=O)OCC)c1ccccc1,118,–

SMILES,viability (% of DMSO control) [%],Potency
O=C1CN2Cc3c(ccc(Cl)c3Cl)N=C2N1,82.4,–
COC(=O)[C@H](c1ccccc1Cl)N1CCc2sccc2C1,119,–
Cc1ccc(S(=O)(=O)Nc2nc3ccccc3nc2Nc2ccc3nsnc3c2)cc1,–,6.45 µM (active)
COc1cc(F)c(C(C)C)cc1-c1ccc(C(F)(F)F)cc1CN1C(=O)O[C@H](c2cc(C(F)(F)F)cc(C(F)(F)F)c2)[C@@H]1C,124,–
CN1CC(=O)NC1=NC(=O)Nc1cccc(Cl)c1,–,20.9 µM (active)
Cn1cc(-c2ccc3nnc(Sc4ccc5ncccc5c4)n3n2)cn1,129,–
NC[C@H]1O[C@H](O[C@@H]2[C@@H](O)[C@@H](O[C@H]3O[C@H](CO)[C@@H](O)[C@H](N)[C@@H]3O)[C@H](N)C[C@@H]2N)[C@H](O)[C@@H](O)[C@H]1O,106,–
N#CC(c1ccnc(NCCc2cccnc2)n1)c1nc2ccccc2s1 (stereo not drawn),–,20.9 µM (active)
COc1cc2c(cc1OC)CC(=O)N(CCCN(C)C[C@H]1Cc3cc(OC)c(OC)cc31)CC2,118,–
C[C@@H]1C[C@H]2[C@@H]3CCC4=CC(=O)C=C[C@]4(C)[C@@]3(F)[C@@H](O)C[C@]2(C)[C@@]1(O)C(=O)CO,98.3,–
O=C(O)c1ccc(O)c2ncc(N3CCOCC3)cc12,104,–
COc1cccc(OC)c1-c1cc(C(=O)NC2(C(=O)O)C3CC4CC(C3)CC2C4)nn1-c1ccnc2cc(Cl)ccc12 (stereo not drawn),101,–
CC(C)C[C@@H](N)[C@H](O)C(=O)N[C@H](C(=O)N[C@H](C(=O)N[C@@H](CC(=O)O)C(=O)O)C(C)C)C(C)C,125,–
C[C@]12CC[C@@H]3c4ccc(O)cc4CC[C@H]3[C@H]1[C@@H](O)[C@@H](O)[C@H]2O,141,–
COC(=O)Nc1ccc(-c2nc(N3CCOCC3)c3cnn(C4CCN(C(=O)OC)CC4)c3n2)cc1,–,1.05 µM (active)
CC[C@]1(O)C[C@H]2CN(CCC3=c4ccccc4=N[C]3[C@@](C(=O)OC)(c3cc4c(cc3OC)N(C)[C@H]3[C@@](O)(C(N)=O)[C@H](O)[C@]5(CC)C=CCN6CC[C@]43[C@@H]65)C2)C1,26.1,–
CCC(c1ccc(O)cc1)C(CC)c1ccc(O)cc1 (stereo not drawn),–,5.26 µM (active)
Cc1ccc(NC(=O)c2ccc(CN3CCN(C)CC3)cc2)cc1Nc1nc(-c2cccnc2)cs1,–,20.9 µM (active)
CCCC1OC2C[C@@H]3[C@H]4CCC5=CC(=O)C=C[C@]5(C)[C@H]4C(O)C[C@]3(C)[C@]2(C(=O)CO)O1 (stereo partly drawn),74.4,–
